Values without a mark were called inactive. The source made the active and inactive calls.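 The calls were made as follows: active = inhibition reaching about 16% in any single replicate (limit read from the data); inactive = the rest.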
The compounds below were run against Hexokinase HKDC1 (Homo sapiens) (UniProt Q2TB90) (assay: compounds lowering human HKDC1 activity – biochemical, single concentration, confirmation (AID 504710)). Conditions: recombinant HKDC1, G6PDH/diaphorase/resazurin fluorescence; at 20 µM; stronger effect = higher value.
Sequence of Hexokinase HKDC1 (Homo sapiens) (Q2TB90 whole entry, looked up): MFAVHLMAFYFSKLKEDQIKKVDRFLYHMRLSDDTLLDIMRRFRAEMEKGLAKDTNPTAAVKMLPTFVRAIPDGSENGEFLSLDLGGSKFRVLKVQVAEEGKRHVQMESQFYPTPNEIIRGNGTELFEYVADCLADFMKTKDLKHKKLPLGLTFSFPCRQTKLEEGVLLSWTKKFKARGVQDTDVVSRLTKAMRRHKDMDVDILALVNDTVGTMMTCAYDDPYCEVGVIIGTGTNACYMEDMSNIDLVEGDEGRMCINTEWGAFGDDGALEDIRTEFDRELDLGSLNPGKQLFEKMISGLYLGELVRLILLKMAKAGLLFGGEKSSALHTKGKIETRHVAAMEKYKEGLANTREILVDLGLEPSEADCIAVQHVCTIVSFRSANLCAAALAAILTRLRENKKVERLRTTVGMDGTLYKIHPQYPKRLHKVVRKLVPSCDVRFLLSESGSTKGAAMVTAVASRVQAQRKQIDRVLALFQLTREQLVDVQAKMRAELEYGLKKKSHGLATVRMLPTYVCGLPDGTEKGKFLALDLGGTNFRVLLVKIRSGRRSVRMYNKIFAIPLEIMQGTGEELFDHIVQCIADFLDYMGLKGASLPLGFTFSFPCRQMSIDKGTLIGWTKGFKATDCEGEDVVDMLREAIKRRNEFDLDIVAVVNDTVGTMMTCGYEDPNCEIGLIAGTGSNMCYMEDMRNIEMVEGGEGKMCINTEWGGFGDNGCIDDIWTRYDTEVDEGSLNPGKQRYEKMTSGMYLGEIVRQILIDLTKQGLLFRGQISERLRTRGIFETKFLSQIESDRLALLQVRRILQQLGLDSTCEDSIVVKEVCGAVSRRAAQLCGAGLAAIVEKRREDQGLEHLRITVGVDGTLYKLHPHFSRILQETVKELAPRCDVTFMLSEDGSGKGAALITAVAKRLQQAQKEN

SMILES | inhibition
O=C(C1=C(c2ccccc2)C(=O)c2ccccc2C1=O)c1ccccc1 | 52% (active)
Cc1cc(C)n2nc(SCc3nnc(SCc4ccccc4Cl)s3)nc2n1 | 43% (active)
Cc1cc2cc(CCNC(=O)c3ccc(S(=O)(=O)N4CCCC4)cc3)c(=O)[nH]c2cc1C | 53.2% (active)
Cc1onc(-c2ccccc2)c1C(=O)NNC(=S)NC(=O)c1ccc(Br)cc1 | -56.7%
COc1ccc(NC(=O)CSc2ccc(-c3ccco3)nn2)c(OC)c1 | 70.8% (active)
NS(=O)(=O)c1ccc(N=Nc2c(=O)[nH]n3c(=O)c4c([nH]c23)CCCC4)cc1 | 72.5% (active)
CCCCNC(=O)c1sc(=S)n2c1[nH]c(=O)c1ccccc12 | 56.5% (active)
CC(=O)NC1C(=O)N(CCN2CCOCC2)c2ccc(F)cc21 (stereo not drawn) | 61.1% (active)
CC(C)c1ccc(S(=O)(=O)/N=C2/C=C(Sc3ncn[nH]3)C(=O)c3ccccc32)cc1 | 60.8% (active)
CC(C)c1nc2oc3c(NCC4CCCO4)ncnc3c2c2c1COC(C)(C)C2 (stereo not drawn) | 62.8% (active)
Cc1ccc(C)c(S(=O)(=O)Nc2cc(SCC(=O)O)c(O)c3ccccc23)c1 | 55.2% (active)
Cc1[nH]n(-c2ccccc2)c(=O)c1/C=N/Nc1nncc(-c2ccccc2)n1 | -60.6%
COc1ccc(C2=NNC(=Nc3cc(S(=O)(=O)N(C)C)ccc3C)SC2)c(OC)c1 | -120%
CC(=NNC(=S)N1CC2CCC(CC2)C1)c1ccncn1 | -61.4%
CC(NC(=O)c1sc2cc([N+](=O)[O-])ccc2c1Cl)C(C)(C)C (stereo not drawn) | -39.3%
Cc1cccc(C)c1Nc1nnc(SCc2cn3cccc(C)c3n2)s1 | 54.1% (active)
CCCCC(=O)NC(c1ccc(N(CC)CC)cc1)c1ccc2cccnc2c1O (stereo not drawn) | -59.3%
CCc1ccc(S(=O)(=O)/N=C2\C=C(Nc3ccc(C(=O)O)cc3)C(=O)c3ccccc32)cc1 | 59.8% (active)
O=C1C(SCCO)=C(SCCO)C(=O)c2ccccc21 | 84.1% (active)
CC(C)(C=O)C1=CC(=O)c2ccccc2C1=O | 41.2% (active)
O=S(=O)(c1ccc(NC(=S)NN=C(Cc2ccccc2)Cc2ccccc2)cc1)N1CCOCC1 | -43.9%
CC12CCC(C(=O)N/N=C/c3ccc(O)cc3O)(OC1=O)C2(C)C (stereo not drawn) | -34.9%
CCC(C)C(N)C1=NC(C(=O)N[C@@H](CC(C)C)C(=O)N[C@H](CCC(=O)[O-])C(=O)N[C@H](C(=O)N[C@H]2CCCCNC(=O)[C@H](CC(N)=O)NC(=O)[C@@H](CC(=O)[O-])NC(=O)[C@H](Cc3cnc[nH]3)NC(=O)[C@@H](Cc3ccccc3)NC(=O)[C@H]([C@@H](C)CC)NC(=O)[C@@H](CCCN)NC2=O)[C@@H](C)CC)CS1.[Zn+2] (stereo partly drawn) | 74.9% (active)
